Screening results as filed in PubChem BioAssay.
EPAC1 ag = activates human EPAC1 exchange factor | O95398 | EPAC1 agonist qHTS, biochemical assay; response scale: 100% = response to 6.5 mM cAMP | Potency, µM (top dose mostly 154 µM), without a hit: at the highest dose activation, most hits filed as activators | hit rate 0.073% among 360,000 | AID 720707; also: potency is read from the fitted curve at half-maximal effect; nearly all actives have a fitted effect of over 60% in size
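EPAC1 100 nM, Rap1B–BODIPY-GDP 250 nM, unlabeled GDP 50 uM; compound titration; 5 min RT; kinetic read ex480/em540 at 5-min intervals ×30 min; data normalized to 6.5 mM cAMP agonist control.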
KCNH2 3.1 block = KCNH2 3.1 (human) potassium channel inhibition; activity change, % (tested at about 1.8 µM); U2OS KCNH2 3.1, thallium flux FluxOr; hits give low values; hit rate 0.95% among 340,000;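 active = maximum activity change below -70%; inconclusive = maximum activity change from -70% to -50%; inactive = maximum activity change above -50%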;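 also: thallium influx rate constant from kinetic fluorescence after stimulation buffer; % is scaled to controls: 0 for no effect and ±100 for the full control effect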
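Virally transduced U2OS (3.1 isoform, 4 h infection in dark at RT) → overnight 37 C → FluxOr + Red40 in HBSS/HEPES, 45 min → stimulation buffer, 2 min kinetic read → rate constant vs DMSO controls.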
EPAC2 agonist = activates human EPAC2 exchange factor. hit rate 0.079% among 360,000. EPAC2 activation, biochemical qHTS; response scale: 100% = 6.5 mM cAMP response. Q8WZA2. Potency, µM (series often up to 154 µM), without a hit: top-dose activation, most hits filed as activators; also: potency is read from the fitted curve at half-maximal effect; nearly all actives have a fitted effect of over 50% in size
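Readout is BODIPY fluorescence (480 nm excitation, 540 nm emission), which falls as labeled GDP is exchanged off Rap1B. EPAC2 at 100 nM acted on 250 nM RAP1B-BODIPY-GDP with 50 uM GDP present.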
EPAC2 antagonist = blocks human EPAC2 exchange factor; Q8WZA2; EPAC2 GEF exchange of Rap1B-BODIPY-GDP, fluorescence; Potency, µM (doses to about 114 µM), inactives show at the top dose activity, negative = inhibition, usual class: inhibitors; hit rate 0.18% among 360,000; AID 720708; also: potency is read from the fitted curve at half-maximal effect; % is scaled to controls: 0 for no effect and ±100 for the full control effect; nearly all actives have a fitted effect of over 45% in size
hERG WT inh = KCNH2 (human, wildtype) channel inhibition | Q12809 | U2OS, BacMam KCNH2, thallium flux FluxOr; hits give low values | activity change, % at 1.84 µM | hit rate 0.37% among 340,000 | AID 720551;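 active = maximum activity change below -70%; inconclusive = maximum activity change between -70% and -50%; inactive = maximum activity change above -50%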; also: % is scaled to controls: 0 for no effect and ±100 for the full control effect
Target sequence (Q12809 whole entry, looked up): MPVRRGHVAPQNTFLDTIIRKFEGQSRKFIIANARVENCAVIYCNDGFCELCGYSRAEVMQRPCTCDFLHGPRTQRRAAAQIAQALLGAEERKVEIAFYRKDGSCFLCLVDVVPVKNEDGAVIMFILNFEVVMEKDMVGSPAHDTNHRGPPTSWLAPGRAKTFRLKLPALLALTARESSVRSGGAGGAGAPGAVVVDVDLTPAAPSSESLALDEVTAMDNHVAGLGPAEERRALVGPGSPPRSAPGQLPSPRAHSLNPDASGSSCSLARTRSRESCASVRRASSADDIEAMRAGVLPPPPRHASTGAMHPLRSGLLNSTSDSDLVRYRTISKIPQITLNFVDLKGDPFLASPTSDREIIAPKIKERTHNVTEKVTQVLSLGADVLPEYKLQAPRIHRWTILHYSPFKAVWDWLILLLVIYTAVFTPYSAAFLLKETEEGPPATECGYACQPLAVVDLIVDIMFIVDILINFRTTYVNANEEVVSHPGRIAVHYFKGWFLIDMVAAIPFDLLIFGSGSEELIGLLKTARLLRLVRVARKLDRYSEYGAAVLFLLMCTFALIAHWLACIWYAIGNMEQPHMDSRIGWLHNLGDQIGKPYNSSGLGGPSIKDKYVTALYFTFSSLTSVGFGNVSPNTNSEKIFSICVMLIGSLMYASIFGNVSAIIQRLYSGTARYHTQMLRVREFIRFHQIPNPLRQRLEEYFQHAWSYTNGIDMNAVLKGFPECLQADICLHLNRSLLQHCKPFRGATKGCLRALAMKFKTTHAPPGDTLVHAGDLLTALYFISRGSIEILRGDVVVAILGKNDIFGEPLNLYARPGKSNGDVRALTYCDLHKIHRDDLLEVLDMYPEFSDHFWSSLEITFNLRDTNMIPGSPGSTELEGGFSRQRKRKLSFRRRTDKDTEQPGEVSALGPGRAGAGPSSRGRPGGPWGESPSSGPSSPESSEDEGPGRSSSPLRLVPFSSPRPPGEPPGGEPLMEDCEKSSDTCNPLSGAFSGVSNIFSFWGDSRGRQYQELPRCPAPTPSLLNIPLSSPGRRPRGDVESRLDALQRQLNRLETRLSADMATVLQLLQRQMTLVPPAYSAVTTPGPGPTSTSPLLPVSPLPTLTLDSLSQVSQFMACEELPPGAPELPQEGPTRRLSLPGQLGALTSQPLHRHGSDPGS
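U2OS cells were transduced with wild-type KCNH2 virus (2.03 x 10^8 / mL) for 4 h at room temperature, then cultured overnight at 37 C. Thallium flux was read with FluxOr dye. Rate constants were normalized to DMSO controls.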
EPAC1 antag = blocks human EPAC1 exchange factor; O95398; EPAC1 GEF assay, Rap1b-BODIPY-GDP exchange fluorescence; Potency, µM (top dose mostly 115 µM), for the others: at the highest dose activity change, negative = inhibition, actives largely listed as inhibitors; hit rate 0.14% among 360,000;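 also: potency is read from the fitted curve at half-maximal effect; plate controls were vehicle for no effect and positive control for full effect; nearly all actives have a fitted effect of over 50% in size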
* = called active by the depositor; i = inactive; ? = inconclusive; . = no result given; + = active, no number. Rows were chosen to be rich in hits. Some 1.4% of all compounds tested hit in one or more screens of this group. Unless noted, calls follow the shape of the dose curve; as a rule, active = well fitted curve in the direction sought with a large enough effect; inconclusive = small, poorly fitted or top-dose-only effect, or another doubt; inactive = no such curve, though single readings can be large; an effect the other way counts as inactive or inconclusive.

SMILES | EPAC1 ag | KCNH2 3.1 block | EPAC2 agonist | EPAC2 antagonist | hERG WT inh | EPAC1 antag
Cc1cc(C(=O)NC(C)C2CCCO2)c(C)o1 (stereo not given) | 5% | 23 | 7% | 0% | -10 | ?
Nc1ccc2cc3[nH]c4cc(N)ccc4c3nc2c1 | 89µM* | 10 | 56µM* | 231% | -4 | i
O=[N+]([O-])c1ccccc1S(=O)(=O)c1ccccc1 | 0% | -1 | 8% | -18% | . | 7%
Cc1cc2ccccc2cc1C(=O)c1ccccc1 | 7% | -10 | 18% | 8.9µM* | -7 | -13%
COC(=O)c1sc(-c2ccc(Cl)cc2)cc1NC(=O)c1ccccc1C(=O)O | 4% | -2 | -10% | -18% | 0 | ?
O=C(OCc1cn([C@@H]2C[C@H](c3ccc(Cl)cc3)N(C(=O)C3CCCCC3)C[C@H]2O)nn1)c1ccccc1 | -3% | -21 | 9% | 3% | 13 | -6%
CCCCCCSc1ccc(-c2nc3ccc(C)cn3c2NCc2ccccc2)cc1OC | -20% | -91* | 6% | -15% | -20 | -26%
CCN1C(=NCCc2ccc(Br)cc2)N[C@@H](c2ccccc2)[C@H](C(=O)OC)[C@H]1C | -9% | -79* | 4% | 3% | -13 | 4%
CCCCN(C(=O)C1CC(=O)N(c2ccc3c(c2)OCCO3)C1)c1c(N)n(CC(C)C)c(=O)[nH]c1=O (stereo not given) | -1% | -192* | -4% | 2% | -152* | -10%
CC(C)Cn1c(N2CCN(CC(=O)Nc3ccc(Cl)cc3)CC2)nc2ccccc21 | 6% | -74* | 0% | -16% | -16 | -12%
CCCCNc1c(-c2ccc(SC(C)CC)cc2)nc2ccccn12 (stereo not given) | -26% | ? | 5% | -17% | -16 | -11%
O=S(=O)(c1ccc(F)cc1)N1CCN(CC(O)COCc2cccs2)CC1 (stereo not given) | 5% | -78* | 1% | 0% | 1 | -1%
CN(CCO)c1ccc2c(c1)OC[C@@H](Cc1ccccc1)NS2(=O)=O | 1% | . | 7% | 4% | . | -18%
COCc1cc(CN2CCCC(C(=O)Nc3ccc(-c4ccco4)cc3)C2)ccc1OC (stereo not given) | 5% | -20 | 7% | -6% | 23 | 3%
CCOC(=O)c1c(OCC)[nH]c2ccc(O)cc12 | 3% | 4 | 9% | -1% | -1 | -5%
CC(=O)c1ccc(NC(=O)CN2CCN(CC(=O)Nc3ccc(C(C)=O)cc3)CC2)cc1 | 4% | -102* | 11% | -2% | 6 | 4%
CCCCN(C)C(=O)c1sc(=O)n(Cc2c(C)cccc2C)c1C | -4% | . | 3% | -10% | . | -14%
O=C(Nc1ccc(F)c(F)c1)c1cc(S(=O)(=O)N2CCN(c3ccccn3)CC2)ccc1F | 25% | -78* | 25% | -12% | -30 | 1%
O=C(CCc1nc2ccccc2[nH]1)NCc1ccc2c(c1)OCO2 | -8% | -3 | 10% | 5% | -13 | 24%
COc1ccc(NC(=O)c2ccc3[nH]c(=O)c(=O)[nH]c3c2)c(OC)c1 | -2% | 1 | 8% | -3% | 8 | 7%
COc1ccccc1NS(=O)(=O)c1ccc2ccccc2c1 | 16% | -6 | 23% | 13µM* | 5 | -4%
COCCN(C(=O)CCSc1ccc(F)cc1)c1c(N)n(Cc2ccccc2)c(=O)[nH]c1=O | 8% | 11 | 2% | -1% | 6 | -21%
COc1ccc(C(=O)NCc2nnc(SCC(=O)N3CCCC3)o2)cc1OC | 9% | 3 | 2% | 4% | 6 | -4%
COc1ccc(C2=Nc3ccccc3N(C(=O)c3ccc(C(F)(F)F)cc3)C2C(=O)NCc2ccccc2)cc1 (stereo not given) | -13% | . | -11% | -1% | . | -23%
C=CCn1c(SCC(=O)Nc2ccc3c(c2)CCC3)nnc1-c1cccs1 | 4% | -76* | 10% | -6% | -94* | -3%
SMILES | EPAC1 ag | KCNH2 3.1 block | EPAC2 agonist | EPAC2 antagonist | hERG WT inh | EPAC1 antag
O=C(OCc1cn([C@H]2C[C@H](c3ccc(Cl)cc3)N(C(=O)C3CCCCC3)C[C@@H]2O)nn1)c1ccccc1 | -4% | -82* | 7% | -2% | -37 | -13%
Cc1ccc(C23CC4CC(CC(C(=O)NC(C)C(N)=O)(C4)C2)C3)cc1 (stereo not given) | -14% | -9 | 2% | 0% | 2 | 13%
Cc1noc(C)c1S(=O)(=O)N(C)C[C@H]1Oc2ccc(NC(=O)Cn3cnnn3)cc2C(=O)N([C@H](C)CO)C[C@@H]1C | -5% | -6 | 4% | 4% | -5 | 12%
CC1CCN(c2ccc3c(c2)S(=O)(=O)c2cccc(C(=O)NC4CCCCC4)c2C3=O)CC1 | 28µM* | -4 | 50µM* | 5% | -1 | 5%
CCOC(=O)N1CCC(NC(=O)CCN2C(=O)COc3ccccc32)CC1 | -1% | -1 | 3% | 13% | -253* | 12%
O=C(c1cc(-c2cccc(O)c2)on1)N1CCCC1 | 10% | -188* | 12% | 2% | -228* | -9%
OCCC1CN(Cc2cnc(-c3cccc4ccccc34)nc2)CCN1C1CCCCC1 (stereo not given) | 2% | -8 | 12% | 3% | 25 | -16%
CN1CC=C2C(C#N)=C(N)C(C#N)(C#N)C(c3ccsc3)C2C1 (stereo not given) | 63µM* | -4 | ? | -25% | 2 | ?
CCC(C)Sc1cc(-c2nc3ccc(C)cn3c2NCc2ccccc2)ccc1OC (stereo not given) | -3% | -102* | -1% | -24% | ? | -7%
O=C(Nc1ccc(F)cc1F)c1ccco1 | 8% | -77* | 9% | -2% | -6 | 8%
Cc1cc(NC(=O)CCN2C(=O)C3C4C=CC(C4)C3C2=O)c2ccccc2n1 (stereo not given) | 4% | -138* | 14% | -2% | -133* | -1%
COc1ccc(OCCC(=O)OCC(=O)Nc2ccc(S(=O)(=O)N3CCOCC3)cc2)cc1 | -4% | 24 | 14% | -7% | 3 | ?
CC1=C(C(=O)OCc2ccccc2)C(c2ccc(C(C)(C)C)cc2)NC(=O)N1CCCCCC(=O)O (stereo not given) | -6% | -8 | -10% | 16µM* | -2 | -16%
CCCNC(=O)CCc1c(C)nc2nc(C)nn2c1C | 11% | 32 | -1% | 0% | -9 | 7%
O=C(N/N=C\c1ccccc1)c1ccccc1-n1cccc1 | 3% | -12 | 10% | -7% | 0 | -6%
